Test results taken from PMC5540273 (PLoS ONE, 2017).

What was measured:
Details in all cases: concentration: 1 μM, replicates: in singlicate; n = 1
BUB1 = system: BUB1
CAMK1B = system: CAMK1B
CAMK1D = system: CAMK1D
CAMK1G = system: CAMK1G
CAMK1 = system: CAMK1
CAMK2A = system: CAMK2A
CAMK2B = system: CAMK2B
CAMK2D = system: CAMK2D
CAMK2G = system: CAMK2G
CAMK4 = system: CAMK4
CAMKK1 = system: CAMKK1
CAMKK2 = system: CAMKK2
CASK = system: CASK
CDC2L1 = system: T1, CDC2L1
T1 construct: gene CDK11B

CDC2L2 = system: CDC2L2
CDC2L5 = system: T2, CDC2L5
T2 construct: gene CDK13

CDK11 = system: T3, CDK11
T3 construct: gene CDK19

CDK2 = system: CDK2
CDK3 = system: CDK3
CDK4-cyclinD1 = system: CDK4-cyclinD1
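Further: KINOMEscan kinase panel screen.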

Fc1ccc(-c2ncn(CCCN3CCOCC3)c2-c2ccccn2)cc1 [SB-211742]
%Inh (BUB1): 0%
%Inh (CAMK1B): 0%
%Inh (CAMK1D): 0%
%Inh (CAMK1G): 0%
%Inh (CAMK1): 0%
%Inh (CAMK2A): 6%
%Inh (CAMK2B): 10%
%Inh (CAMK2D): 0%
%Inh (CAMK2G): 11%
%Inh (CAMK4): 20%
%Inh (CAMKK1): 16%
%Inh (CAMKK2): 19%
%Inh (CASK): 0%
%Inh (CDC2L1): 1%
%Inh (CDC2L2): 0%
%Inh (CDC2L5): 21%
%Inh (CDK11): 0%
%Inh (CDK2): 0%
%Inh (CDK3): 43%
%Inh (CDK4-cyclinD1): 22%

Cc1cccc(-c2nc(Nc3ccc4ncsc4c3)c3ccccc3n2)n1 [GW867588]
%Inh (BUB1): 47%
%Inh (CAMK1B): 21%
%Inh (CAMK1D): 14%
%Inh (CAMK1G): 0%
%Inh (CAMK1): 26%
%Inh (CAMK2A): 0%
%Inh (CAMK2B): 0%
%Inh (CAMK2D): 2%
%Inh (CAMK2G): 9%
%Inh (CAMK4): 0%
%Inh (CAMKK1): 0%
%Inh (CAMKK2): 20%
%Inh (CASK): 1%
%Inh (CDC2L1): 0%
%Inh (CDC2L2): 13%
%Inh (CDC2L5): 0%
%Inh (CDK11): 0%
%Inh (CDK2): 9%
%Inh (CDK3): 6%
%Inh (CDK4-cyclinD1): 0%

COc1ccc(COc2cc(-n3cnc4ccccc43)sc2C(N)=O)cc1 [GSK1024304]
%Inh (BUB1): 9%
%Inh (CAMK1B): 0%
%Inh (CAMK1D): 6%
%Inh (CAMK1G): 8%
%Inh (CAMK1): 7%
%Inh (CAMK2A): 0%
%Inh (CAMK2B): 0%
%Inh (CAMK2D): 0%
%Inh (CAMK2G): 23%
%Inh (CAMK4): 0%
%Inh (CAMKK1): 4%
%Inh (CAMKK2): 13%
%Inh (CASK): 0%
%Inh (CDC2L1): 0%
%Inh (CDC2L2): 0%
%Inh (CDC2L5): 0%
%Inh (CDK11): 22%
%Inh (CDK2): 0%
%Inh (CDK3): 9%
%Inh (CDK4-cyclinD1): 0%

Nc1nccc(-c2c(-c3ccc(F)cc3)ncn2C2CCN(CC(F)(F)F)CC2)n1 [SB-236560]
%Inh (BUB1): 49%
%Inh (CAMK1B): 80%
%Inh (CAMK1D): 0%
%Inh (CAMK1G): 2%
%Inh (CAMK1): 0%
%Inh (CAMK2A): 0%
%Inh (CAMK2B): 0%
%Inh (CAMK2D): 0%
%Inh (CAMK2G): 93.3%
%Inh (CAMK4): 11%
%Inh (CAMKK1): 13%
%Inh (CAMKK2): 88%
%Inh (CASK): 0%
%Inh (CDC2L1): 0%
%Inh (CDC2L2): 0%
%Inh (CDC2L5): 43%
%Inh (CDK11): 17%
%Inh (CDK2): 0%
%Inh (CDK3): 11%
%Inh (CDK4-cyclinD1): 49%

COc1cc2ncn(-c3cc(OCc4sccc4Cl)c(C(N)=O)s3)c2cc1OC [GSK448459]
%Inh (BUB1): 55%
%Inh (CAMK1B): 25%
%Inh (CAMK1D): 0%
%Inh (CAMK1G): 0%
%Inh (CAMK1): 4%
%Inh (CAMK2A): 0%
%Inh (CAMK2B): 0%
%Inh (CAMK2D): 2%
%Inh (CAMK2G): 12%
%Inh (CAMK4): 0%
%Inh (CAMKK1): 4%
%Inh (CAMKK2): 76%
%Inh (CASK): 12%
%Inh (CDC2L1): 0%
%Inh (CDC2L2): 10%
%Inh (CDC2L5): 0%
%Inh (CDK11): 9%
%Inh (CDK2): 0%
%Inh (CDK3): 8%
%Inh (CDK4-cyclinD1): 0%

Cl.Oc1cccc(Nc2ccnc3cc(-c4ccncc4)ccc23)c1 [GW494601]
%Inh (BUB1): 81%
%Inh (CAMK1B): 5%
%Inh (CAMK1D): 5%
%Inh (CAMK1G): 0%
%Inh (CAMK1): 35%
%Inh (CAMK2A): 0%
%Inh (CAMK2B): 0%
%Inh (CAMK2D): 6%
%Inh (CAMK2G): 29%
%Inh (CAMK4): 0%
%Inh (CAMKK1): 0%
%Inh (CAMKK2): 29%
%Inh (CASK): 10%
%Inh (CDC2L1): 0%
%Inh (CDC2L2): 10%
%Inh (CDC2L5): 0%
%Inh (CDK11): 4%
%Inh (CDK2): 0%
%Inh (CDK3): 0%
%Inh (CDK4-cyclinD1): 0%

CCc1ccnc(/C=C/c2n[nH]c3cc(Sc4ccccc4C(=O)NC)ccc23)c1
%Inh (BUB1): 49%
%Inh (CAMK1B): 8%
%Inh (CAMK1D): 0%
%Inh (CAMK1G): 2%
%Inh (CAMK1): 0%
%Inh (CAMK2A): 4%
%Inh (CAMK2B): 0%
%Inh (CAMK2D): 9%
%Inh (CAMK2G): 18%
%Inh (CAMK4): 0%
%Inh (CAMKK1): 16%
%Inh (CAMKK2): 11%
%Inh (CASK): 34%
%Inh (CDC2L1): 7%
%Inh (CDC2L2): 2%
%Inh (CDC2L5): 0%
%Inh (CDK11): 0%
%Inh (CDK2): 3%
%Inh (CDK3): 0%
%Inh (CDK4-cyclinD1): 16%

O=C(NCCCN1CCOCC1)c1cccc(Nc2nccc(Nc3ccc(Oc4ccccc4)cc3)n2)c1 [GW663929]
%Inh (BUB1): 28%
%Inh (CAMK1B): 37%
%Inh (CAMK1D): 33%
%Inh (CAMK1G): 0%
%Inh (CAMK1): 55%
%Inh (CAMK2A): 3%
%Inh (CAMK2B): 6%
%Inh (CAMK2D): 2%
%Inh (CAMK2G): 0%
%Inh (CAMK4): 0%
%Inh (CAMKK1): 0%
%Inh (CAMKK2): 7%
%Inh (CASK): 7%
%Inh (CDC2L1): 10%
%Inh (CDC2L2): 26%
%Inh (CDC2L5): 0%
%Inh (CDK11): 15%
%Inh (CDK2): 0%
%Inh (CDK3): 0%
%Inh (CDK4-cyclinD1): 6%

Fc1ccc(-c2ncn(CCCN3CCOCC3)c2-c2cccnc2)cc1 [SB-211743]
%Inh (BUB1): 4%
%Inh (CAMK1B): 0%
%Inh (CAMK1D): 0%
%Inh (CAMK1G): 0%
%Inh (CAMK1): 0%
%Inh (CAMK2A): 0%
%Inh (CAMK2B): 0%
%Inh (CAMK2D): 0%
%Inh (CAMK2G): 0%
%Inh (CAMK4): 14%
%Inh (CAMKK1): 0%
%Inh (CAMKK2): 0%
%Inh (CASK): 6%
%Inh (CDC2L1): 0%
%Inh (CDC2L2): 0%
%Inh (CDC2L5): 0%
%Inh (CDK11): 0%
%Inh (CDK2): 0%
%Inh (CDK3): 16%
%Inh (CDK4-cyclinD1): 0%

NS(=O)(=O)CCc1cccc(Nc2nccc(-c3c(-c4cccc(NC(=O)c5c(F)cccc5F)c4)nn4ccccc34)n2)c1 [GSK336735]
%Inh (BUB1): 77%
%Inh (CAMK1B): 0%
%Inh (CAMK1D): 29%
%Inh (CAMK1G): 0%
%Inh (CAMK1): 53%
%Inh (CAMK2A): 0%
%Inh (CAMK2B): 0%
%Inh (CAMK2D): 4%
%Inh (CAMK2G): 14%
%Inh (CAMK4): 0%
%Inh (CAMKK1): 0%
%Inh (CAMKK2): 8%
%Inh (CASK): 7%
%Inh (CDC2L1): 11%
%Inh (CDC2L2): 35%
%Inh (CDC2L5): 0%
%Inh (CDK11): 14%
%Inh (CDK2): 0%
%Inh (CDK3): 21%
%Inh (CDK4-cyclinD1): 0%
